# Assay results reported in PubChem BioAssay.
# Test: blockers of cytochrome c efflux from mitochondria – biochemical, purified mitochondria (AID 1603);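 note: mouse liver mitochondria challenged with calcium chloride; signal normalized to the plate average as 100%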
# Settings: stronger effect = lower value
row,Structure (SMILES),cytochrome c release ratio
1,C/C=C(\C)C(=O)O[C@H]1C[C@@H](OC(C)=O)[C@@]2(C(=O)OC)CO[C@@H]3C2[C@]12CO[C@](O)(C(=O)OC)[C@H]2[C@](C)(C12O[C@@]1(C)[C@H]1C[C@@H]2OC2OC=C[C@@]21O)[C@@H]3O (stereo not given in full),1.46
2,C=C1C2CC[C@H]3[C@]4(C)C[C@H](OC5OC(CO)C(OS(=O)(=O)O)C(OS(=O)(=O)O)C5OC(=O)CC(C)C)C[C@@H](C(=O)O)[C@H]4CC[C@]3(C2)[C@H]1O (stereo not given in full),1.3
3,O=C1CC2OCC=C3CN4CC[C@]56c7ccccc7N1C5[C@H]2[C@H]3CC46 (stereo not given in full),1
4,CO[C@H]1[C@H](O)[C@H](O[C@H]2CC[C@]3(C)C4CC[C@]5(C)C(C6=CC(=O)OC6)CC[C@]5(O)C4CC[C@@H]3C2)O[C@@H](C)[C@@H]1O (stereo not given in full),0.83
5,C[C@@H]1CC[C@H]2[C@@H](C)C(=O)O[C@@H]3OC4(C)CC[C@@H]1[C@]32OO4,1.15
6,C[C@H]1O[C@@H](O[C@H]2[C@@H](O)C[C@H](O[C@H]3[C@@H](O)C[C@H](O[C@H]4CC[C@]5(C)C6CC[C@]7(C)[C@@H](C8=CC(=O)OC8)CC[C@]7(O)C6CC[C@@H]5C4)O[C@@H]3C)O[C@@H]2C)C[C@H](O)[C@@H]1O (stereo not given in full),1.31
7,COc1ccc2c(c1OC)C(=O)O[C@H]2[C@H]1c2cc3c(cc2CCN1C)OCO3,1.06
8,COc1ccc2c(c1)[C@]13CCCC[C@H]1[C@H](C2)N(C)CC3,0.98
9,CCC(C)C(=O)O[C@H]1[C@H](O)C2C(CN3CC(C)CCC3[C@@]2(C)O)C2C[C@]34O[C@]5(O)C(OC(=O)C(C)(O)C(C)O)CC[C@@]3(C)C5C(OC(C)=O)[C@@H](OC(C)=O)C4[C@@]21O (stereo not given in full),1
10,CC(=O)C1=C(O)C2C3c4c[nH]c5cccc(c45)CC3C(C)(C)N2C1=O (stereo not given),1.1

# Test: polyglutamine aggregate formation blockers (AID 1604)
# Settings: polyglutamine-induced protein aggregation inhibition assay; stronger effect = higher value; concentration not given here
row,Structure (SMILES),inhibition of aggregation [%]
1,C/C=C(\C)C(=O)O[C@H]1C[C@@H](OC(C)=O)[C@@]2(C(=O)OC)CO[C@@H]3C2[C@]12CO[C@](O)(C(=O)OC)[C@H]2[C@](C)(C12O[C@@]1(C)[C@H]1C[C@@H]2OC2OC=C[C@@]21O)[C@@H]3O (stereo not given in full),72.4
2,C=C1C2CC[C@H]3[C@]4(C)C[C@H](OC5OC(CO)C(OS(=O)(=O)O)C(OS(=O)(=O)O)C5OC(=O)CC(C)C)C[C@@H](C(=O)O)[C@H]4CC[C@]3(C2)[C@H]1O (stereo not given in full),74.7
3,O=C1CC2OCC=C3CN4CC[C@]56c7ccccc7N1C5[C@H]2[C@H]3CC46 (stereo not given in full),70.4
4,CO[C@H]1[C@H](O)[C@H](O[C@H]2CC[C@]3(C)C4CC[C@]5(C)C(C6=CC(=O)OC6)CC[C@]5(O)C4CC[C@@H]3C2)O[C@@H](C)[C@@H]1O (stereo not given in full),94.4
5,C[C@@H]1CC[C@H]2[C@@H](C)C(=O)O[C@@H]3OC4(C)CC[C@@H]1[C@]32OO4,79.2
6,C[C@H]1O[C@@H](O[C@H]2[C@@H](O)C[C@H](O[C@H]3[C@@H](O)C[C@H](O[C@H]4CC[C@]5(C)C6CC[C@]7(C)[C@@H](C8=CC(=O)OC8)CC[C@]7(O)C6CC[C@@H]5C4)O[C@@H]3C)O[C@@H]2C)C[C@H](O)[C@@H]1O (stereo not given in full),76
7,COc1ccc2c(c1OC)C(=O)O[C@H]2[C@H]1c2cc3c(cc2CCN1C)OCO3,71.9
8,COc1ccc2c(c1)[C@]13CCCC[C@H]1[C@H](C2)N(C)CC3,78.2
9,CCC(C)C(=O)O[C@H]1[C@H](O)C2C(CN3CC(C)CCC3[C@@]2(C)O)C2C[C@]34O[C@]5(O)C(OC(=O)C(C)(O)C(C)O)CC[C@@]3(C)C5C(OC(C)=O)[C@@H](OC(C)=O)C4[C@@]21O (stereo not given in full),1.96
10,CC(=O)C1=C(O)C2C3c4c[nH]c5cccc(c45)CC3C(C)(C)N2C1=O (stereo not given),-15.2
